Compounds with a hit are over-represented: about 4.2% of the library has one in this group of screens.
V-ATPase pHluor: regulators of yeast V-ATPase proton transport | response, % at 10 µM | hit rate 0.37% among 350,000 | S. cerevisiae, pHLuorin cytosolic pH fluorescence; in the data active means response mostly above about 7.3%, no sharp cut-off; inactive means mostly below about 5.4%; further: actives read high
tim23-1 inh: inhibits growth of tim23-1 mutant yeast. S. cerevisiae tim23-1 growth, BacTiter-Glo luminescence, 24 h. inhibition, % at 20 µM. hit rate 1.3% among 330,000;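 active means growth inhibition of the mutant yeast at or above 50%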;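 further: temperature-sensitive mutant grown at 25 °C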
TIM10 inh: TIM10 yeast growth inhibition. S. cerevisiae TIM10 strain growth, BacTiter-Glo luminescence, 24 h. inhibition, % at 10 µM. hit rate 1.4% among 330,000;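 active means inhibition of 40% or more at the single tested concentration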;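 further: wild-type TIM10 isogenic control strain grown at permissive 25 °C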
NALP1 yeast inh: NALP1 inhibition | AID 2071 | hit rate 0.61% among 280,000 | S. cerevisiae NALP1/ASC/caspase-1 growth, X-gal OD620, 72 h | inhibition, % at 10 µM; in the data active means inhibition mostly above about 24%, no sharp cut-off; inactive means mostly below about 32%
tim10-1 inh: tim10-1 yeast growth inhibition. S. cerevisiae tim10-1 ts strain growth, BacTiter-Glo, 24 h. inhibition, % at 20 µM. hit rate 2.2% among 330,000;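 active means inhibition of at least 40%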;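 further: mutant grown at 25 °C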
NALP3 yeast inh: blocks the NALP3 inflammasome reconstituted in yeast; Yeast reconstituted NLRP3/ASC/caspase-1, beta-gal luminescence, 24 h; inhibition, % at 10 µM; hit rate 0.39% among 330,000; AID 2825;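 active means inhibition of 50% or more; inactive means inhibition below 50%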
tim10-1 conf: tim10-1 yeast growth inhibition, confirmed; shares compounds with tim10-1 inh; S. cerevisiae tim10-1 ts strain growth, BacTiter-Glo, 24 h; inhibition, % at 20 µM; hit rate 56% among 7,400; AID 463213;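 active means inhibition of yeast growth at or above a set limit in either of two repeat tests at 20 µM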;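 further: tim10-1 mutant grown at permissive 25 °C to find synthetic lethal compounds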
TIM10 conf: TIM10 yeast growth inhibition, confirmed | shares compounds with TIM10 inh | S. cerevisiae tim10 strain growth, BacTiter-Glo luminescence, 24 h | inhibition, % at 10 µM | hit rate 63% among 4,600;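 active means inhibition of yeast growth at or above a set limit in either of two replicates at 10 µM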; further: this counterscreen used the strain with wild-type TIM10
tim23-1 conf: confirmation of tim23-1 mutant yeast growth inhibitors; shares compounds with tim23-1 inh; S. cerevisiae tim23-1 growth, BacTiter-Glo luminescence, 24 h; inhibition, % at 20 µM; hit rate 83% among 4,400; AID 463218;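 active means inhibition above about 39% in either of two replicate wells at 20 µM, limit read from the data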;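 further: temperature-sensitive tim23-1 mutant grown at 25 °C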
Numbers stand for hits; . = inactive; / = not tested or not shown.

SMILES | V-ATPase pHluor | tim23-1 inh | TIM10 inh | NALP1 yeast inh | tim10-1 inh | NALP3 yeast inh | tim10-1 conf | tim23-1 conf | others
O=C1CS(=O)(=O)N(Cc2cccc(F)c2)c2ccc(Br)cc21 | . | 66 | . | / | 48 | . | 48 | .
COc1ccc(NC(=O)CN2C(=O)COc3ccccc32)cc1OC | . | . | . | . | . | . | / | /
CCOC(=O)C1CCN(S(=O)(=O)c2ccc(NC(=O)c3ccco3)cc2)CC1 | . | 65.0 | 65.8 | . | 69.4 | . | 62.1 | 68.8 | TIM10 conf=55.0
O=S(=O)(c1ccc(NC(=S)Nc2ccccc2)cc1)N1CCOCC1 | . | . | . | . | . | . | / | /
O=C(CNC(=O)c1sc2ccccc2c1Cl)NC1CC1 | . | . | . | . | . | . | / | /
Cc1ccc(S(=O)(=O)/N=C(/Nc2cccc(O)c2)c2ccccc2)cc1 | . | . | . | . | . | . | / | /
CSc1ccc(C(=O)N2CCC(CCC(=O)NC3CC3)CC2)cc1 | . | . | . | . | . | . | / | /
CCN(CC)c1ccc(/C=N/Nc2ccc(C)cc2)c(O)c1 | . | / | / | . | / | / | / | /
COc1ccc(C(NC(C)=O)c2ccc3cccnc3c2O)c(OC)c1 (centres undefined) | . | . | . | . | . | . | / | /
COc1ccc(NC(=O)/C(Cl)=C(/Cl)S(=O)Cc2ccccc2Cl)cn1 (centres undefined) | . | 79 | 55 | . | 42 | . | . | . | TIM10 conf=84
COc1ccc(CCC(=O)Nc2ccc(OC)c(S(=O)(=O)N3CCCCC3)c2)cc1 | . | . | . | / | . | . | / | /
Cc1c(Cl)cccc1NC(=O)Nc1cc(C(C)(C)C)on1 | . | 59 | . | . | 59 | . | 26 | 45
O=C(CN1CCN(C(c2ccccc2)c2ccccc2)CC1)NCc1ccccc1 | . | . | . | . | . | . | / | /
CC(C)c1cccc(C(C)C)c1NC(=O)CNCC(O)c1ccccc1 (centres undefined) | . | . | . | . | . | . | / | /
CCOC(=O)C1CCN(C(=O)c2c(C)oc3c2C(=O)c2ccccc2C3=O)CC1 | . | 50.8 | . | . | 48.2 | . | 34.4 | 59.0
Cc1ccc(C(=O)Oc2ccccc2N2C(=O)C3CCC(C)CC3C2=O)cc1 (centres undefined) | . | . | . | . | . | . | / | /
CN(c1ccccc1)S(=O)(=O)c1ccc(NC(=O)c2ccco2)cc1 | . | . | . | . | . | . | / | /
COc1ccc(-c2cccc(C3CC=CC4C3C(=O)N(Cc3ccccc3)C4c3ccc(OC)c(Cl)c3)c2)cc1 (centres undefined) | . | 58.2 | 67.0 | . | 49.2 | . | 36.8 | 61.7 | TIM10 conf=.
C=CCn1c(O)c(/C=C2\C=NN=C2c2ccccc2)sc1=S | . | 51.0 | . | . | 42.5 | . | 34.7 | 51.3
CCN1C(=O)/C(=C\N(C(C)=O)c2ccccc2)OC1=S | . | 69.9 | 61.2 | . | 49.2 | . | 56.6 | 57.0 | TIM10 conf=57.5
Cc1cccc(CS(=O)(=O)c2nnc([C@H](Cc3ccccc3)NC(=O)OC(C)(C)C)o2)c1 | . | 55 | 54 | . | 69 | . | 51 | 61 | TIM10 conf=52
CNC(=S)NC12CC3CC(CC(C3)C1)C2 | . | . | . | . | . | . | / | /
O=S(=O)(NCc1cn2ccccc2n1)c1ccccc1F | . | . | . | / | . | . | / | /
O=C(CSc1n[nH]c(-c2cccs2)n1)N1CCCc2ccccc21 | . | . | . | . | . | . | / | /
Fc1ccc(/C=N/c2c(-c3ccc(F)cc3)nc3n2CCS3)cc1 | . | . | . | . | . | . | / | /
SMILES | V-ATPase pHluor | tim23-1 inh | TIM10 inh | NALP1 yeast inh | tim10-1 inh | NALP3 yeast inh | tim10-1 conf | tim23-1 conf | others
COc1ccc(N2C(=O)C(Cl)=C(Oc3cccc(OC)c3)C2=O)cc1 | . | 53 | 75 | . | 72 | . | 57 | . | TIM10 conf=82
Cc1cn2c(=O)c(C(=O)N3CCN(c4ccccc4)CC3)cnc2s1 | . | . | . | / | . | . | / | /
CC(=O)N1c2ccccc2CCc2ccc([N+](=O)[O-])cc21 | . | . | . | . | . | . | / | /
O=C(O)c1cnc(-c2ccccc2)nc1Sc1ccc(Cl)cc1Cl | . | 51.0 | . | . | 53.5 | . | . | .
CC1CCCN(C(=O)c2ccc(-c3ccccc3Cl)o2)C1 (centres undefined) | . | . | . | / | . | . | / | /
O=C(COC(=O)/C=C/c1ccc([N+](=O)[O-])cc1)NNC(=O)c1ccccc1 | . | . | . | / | . | . | / | /
CC1(CO)COC(c2ccccc2)=N1 (centres undefined) | . | . | . | . | . | . | / | /
O=C1/C(=C/c2cccc([N+](=O)[O-])c2)CCc2ccccc21 | . | 54 | . | . | 42 | . | 59 | .
O=[N+]([O-])c1cnc(Nc2ccc(Cl)cn2)c([N+](=O)[O-])c1 | . | 73 | 50 | . | 73 | . | 69 | 81 | TIM10 conf=33
Cc1cc(C)nc(S/C=C/C(=O)c2ccccc2F)n1 | . | 64 | 53 | . | 43 | . | . | 63 | TIM10 conf=53
COc1ccc(CN2CCN(C(=O)c3cccc4ccccc34)CC2)cc1OC | . | . | . | . | . | . | / | /
CCCCNc1c(-c2ccc(SC(C)CC)cc2)nc2ccccn12 (centres undefined) | . | 59 | 45 | / | 48 | . | 55 | 63 | TIM10 conf=35
CCOC(=O)C1=C(Cc2ccc(F)cc2)C(=O)c2ccccc2C1=O | . | 65.7 | 63.7 | . | 56.6 | . | 67.5 | 70.9 | TIM10 conf=56.8
N#Cc1sc(NCc2cccc(Cl)c2)nc1Cl | . | 69 | 44 | . | 58 | . | 49 | 57 | TIM10 conf=43
Cc1ccc(-c2nnc(N3CCN(S(C)(=O)=O)CC3)c3ccccc23)cc1 | . | . | . | . | . | . | / | /
O=C(c1ccc(Cl)cc1)N1N=CCC1(O)c1ccc(Cl)cc1 (centres undefined) | . | . | . | . | . | . | / | /
O=C1/C(=C/c2ccc([N+](=O)[O-])cc2)CCc2ccccc21 | / | . | . | . | . | . | / | /
Cc1cc(C)n(CCc2nc(-c3ccc(C(C)(C)C)cc3)cs2)n1 | . | . | . | . | . | . | / | /
Cc1ccccc1OCCCN1C(=O)C(=O)c2cccc(C)c21 | . | 74 | . | . | 54 | . | 39 | .
COc1ccc(N=c2ssnc2Cl)cc1 | . | 61 | . | . | 53 | . | 35 | 80
O=S(=O)(Nc1ccc(-c2nc3cccnc3s2)cc1)c1ccccc1F | . | . | . | . | . | . | / | /
Cc1ccc(NC(=O)COC(=O)c2ccco2)cc1S(=O)(=O)N1CCOCC1 | . | . | . | / | . | . | / | /
CCNC(=S)NNC(=O)c1cc(-c2cccc(OC)c2)nc2ccccc12 | . | 56 | . | . | 56 | . | 50 | 54
O=C(c1ccccc1)c1ccc2cc(O)ccc2c1 | . | 59 | . | . | 48 | . | 35 | 53

From PubChem BioAssay
